# Screening data from PubChem BioAssay.
# IL1B secr inh: inhibitors of inflammasome signaling (IL-1 beta secretion). THP-1 LPS/ATP IL-1B secretion, AlphaLISA, 16 h; stronger effect = lower value. activity change, % at 57.5 µM. hit rate 4.7% among 360,000; in the data active means activity change below about -50%; inconclusive means mostly about -30% to -49%
#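 Secreted IL-1B measured by AlphaLISA bead assay after 16 h compound exposure of THP-1 cells; compounds (final up to 57.5 uM) added 1 h before LPS (250 ng/mL) and ATP (1.25 mM) stimulation; lower signal means less secretion.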
# HT1080 IDH1KD tx: HT-1080 IDH1 knockdown cell toxicity (counter line). HT-1080 IDH1 knockdown viability, ATP luminescence, 48 h. Potency, µM (series often up to 46.1 µM), for inactives: at the highest dose activity, negative = toxicity, hits mostly cytotoxic. hit rate 2% among 360,000. AID 686971;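 further: potency means the concentration at half of the fitted maximal effect; 0% = DMSO wells and -100% = cell-free medium wells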
#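 IDH1KD HT-1080 cells, 750/well, RPMI + 5% FBS; compound pinned after 2 h settling; 48 h, 37 °C; CellTiter-Glo luminescence; % activity normalised to DMSO and no-cell wells; curves fitted, classed by r2 and efficacy.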
# HT1080NT lethal: kills 2HG-producing HT-1080-NT fibrosarcoma cells | hit rate 1.6% among 360,000 | Potency, µM (highest dose often 46.1 µM), inactives show top-dose activity, negative = less viability, most hits filed as cytotoxic | HT-1080-NT fibrosarcoma viability, CellTiter-Glo ATP luminescence, 48 h;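 further: NT is the 2HG producing partner of a matched IDH1 knockdown line; potency means the concentration at half of the fitted maximal effect; 0% = DMSO-treated cells and -100% = media-only wells without cells; nearly all actives have a fitted effect of over 55% in size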
#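 Fibrosarcoma NT cells, 750 per well in 5% FBS RPMI, were exposed to compound for 48 hours. Viability: CellTiter-Glo luminescence.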
# ELG1 DNA repair: blocks ELG1-dependent DNA repair in HEK293T cells. HEK293T ELG1-luciferase reporter, luminescence, 16 h; DNA damage induced by 5-fluorouridine. Potency, µM (top dose mostly 46.1 µM), inactives show top-dose activity change, negative = inhibition, most hits filed as inhibitors. hit rate 2.3% among 330,000. AID 504467; further: potency means the concentration at half of the fitted maximal effect; nearly all actives have a fitted effect of over 55% in size
#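 Luminescence from the luciferase reporter, measured 30 min after ONE-Glo reagent at room temperature, was the read-out. Beforehand, 2,000 cells per well were exposed for 16 hr at 37 °C to 5-fluorouridine together with compound or vehicle.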
# TDP1 cell CPT: DT40-hTDP1 cell growth loss with CPT. chicken DT40 Tdp1-/-;hTDP1 cells + 20 nM CPT, ATP luminescence, 48 h. Potency, µM (doses to about 46.2 µM), without a hit: at the highest dose activity change, negative = growth inhibition, most hits filed as inhibitors. hit rate 12% among 420,000; further: potency means the concentration at half of the fitted maximal effect; nearly all actives have a fitted effect of over 55% in size
#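 Cell growth measured by CellTiter-Glo luminescence after a minimum 48 h, 37 C compound exposure with 20 nM CPT in Tdp1-knockout DT40 cells stably expressing hTDP1, seeded 400/well; qHTS titration format.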
# DT40 TDP1 no CPT: qHTS for Inhibitors of human tyrosyl-DNA phosphodiesterase 1 (TDP1): qHTS in cells in absence of CPT; DT40 Tdp1-/- hTDP1 cells, no CPT, ATP luminescence, 48 h; Potency, µM (doses to about 46.2 µM), without a hit: top-dose activity change, negative = growth inhibition, usual class: inhibitors; hit rate 15% among 420,000; AID 686978, 2013; further: potency means the concentration at half of the fitted maximal effect; nearly all actives have a fitted effect of over 55% in size
#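 Cells were dispensed at 400 per well, compounds added by pin tool, plates incubated ≥48 hr at 37 °C, then CellTiter-Glo added for 30 min at room temperature before luminescence reading. Line: DT40 Tdp1-/- complemented with hTDP1; camptothecin omitted.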
# The depositor's hits bear a star; ? = inconclusive; . = no result given; ! = a repeat was not active; [ ] = remark or other dose. In the library only some 19% were active in any assay of this set; here they are far more common. Unless noted, the call rests on the fitted dose curve; in most records, active means well fitted curve in the direction sought with a large enough effect; inconclusive means small, poorly fitted or top-dose-only effect, or another doubt; inactive means no such curve, though single readings can be large; an effect the other way counts as inactive or inconclusive. Unless noted, on the % scale 0 is the no-effect control and ±100 the full control effect.
SMILES,IL1B secr inh,HT1080 IDH1KD tx,HT1080NT lethal,ELG1 DNA repair,TDP1 cell CPT,DT40 TDP1 no CPT
COCCN(CCOC)c1nc(-c2ccc(C)cc2)nc2ccccc12,-6,-19%,-29%,?,?,18µM*
O=C1C2C3C=CC(CC3)C2C(=O)N1c1ccc(F)cc1 (stereo not given),16,12%,8%,?,7%,4%
Cc1ccccc1CS(=O)(=O)c1ncc(Cl)c(C(=O)Nc2ccc(F)cc2)n1,-98*,?,?,?,3.3µM*,2.1µM*
COc1cccc(N2CCN(C(=O)c3ccc4nc(N5CCCCC5)sc4c3)CC2)c1,?,0%,8%,?,?,16µM*
Cc1cc([N+](=O)[O-])nn1CC(=O)N/N=C/c1ccccc1O,192,?,?,?,8.2µM*,18µM*
COc1ccc(NC(=O)c2oc3ccccc3c2NC(=O)C23CC4CC(CC(C4)C2)C3)c(OC)c1,.,.,.,.,-23%,23µM*
COc1ccc2c(c1)c1c(c(=O)n(CCc3ccccc3)c(=O)n1Cc1ccc(F)cc1)n2C,.,.,.,.,-8%,-12%
COc1cc(-c2cnc3c(NC=O)cc(-c4ccc(S(C)(=O)=O)cc4)cn23)cc(OC)c1OC,22,?,?,.,16µM*,18µM*
CC(C)CN(/C=N/c1sc2c(c1C#N)CCCCC2)CC(C)C,16,6%,9%,3%,21µM*,15µM*
CCC(CO)Nc1ncnc2c1cnn2-c1ccc(C)cc1 (stereo not given),.,.,.,.,-6%,-28%
CN(C)c1ccc(N=C/C=C2\N(C)c3ccccc3C2(C)C)cc1,-89*,?,?,?,5.2µM*,4.1µM*
COc1ccc(/C=N\NC(=O)c2nn(C)cc2Cl)cc1CN1CCOCC1,11,19%,17%,-1%,21%,-7%
CC(C)(C)c1nc(S(=O)(=O)c2ccc(Cl)cc2)c(N2CCOCC2)o1,12,5%,0%,0%,2%,-10%
COc1cc(C(=O)Oc2cccc(/C=N/NC(=O)c3cc(C)[nH]n3)c2)cc(OC)c1OC,-21,-28%,-14%,-18%,?,21µM*
COc1cccc(C(=O)N2CCC2(C)C(=O)O)c1 (stereo not given),0,13%,26%,.,-14%,1%
O=C(NCc1ccc(F)cc1)c1ccc(CSCc2cccc(Cl)c2)o1,.,.,.,.,?,21µM*
Cc1cc(N2CCN(c3ccccc3)CC2)n2ncnc2n1,1,-3%,1%,-9%,-22%,?
C#CCOCCOCCOCCNc1nc(N2CCN(C(=O)[C@H]([C@@H](C)CC)n3cc(CCCN=C(N)N)nn3)CC2)nc(N2CCN(C(=O)[C@H](CCCCN)n3cc(CC(C)O)nn3)CC2)n1 (stereo not given in full),9,8%,11%,30%,-1%,-3%
Cc1ccc(O)c(NC(=O)c2cc([N+](=O)[O-])ccc2Cl)c1,-97*,?,-16%,?,?,21µM*
O=C(CN1C(=O)c2cccc3cccc1c23)Nc1cccc(F)c1,.,.,.,.,6%,-27%
CC(C)CC(N)c1csc(Nc2ccc(C(=O)c3ccccc3)cc2)n1 (stereo not given),-59*,-21%,?,.,?,16µM*
O=C1CC(c2ccccc2)=Nc2ccccc2N1Cc1ccccc1,-8,-10%,-15%,0%,-8%,-28%
CCc1ccccc1NC(=S)NNC(=O)c1ccccc1Cl,5,11%,-3%,-1%,6.5µM*,5.8µM*
COc1ccc2nc(-c3ccccc3)cc(OC)c2c1,-80*,-18%,-24%,?,-11%,?
CCC(=O)N1CCc2cc(Br)cc(S(=O)(=O)N3CCC(C(=O)NC(C)(C)C)CC3)c21,-23,-4%,0%,7.3µM*,-1%,?
SMILES,IL1B secr inh,HT1080 IDH1KD tx,HT1080NT lethal,ELG1 DNA repair,TDP1 cell CPT,DT40 TDP1 no CPT
CC(C)(C)S(=O)(=O)N1Cc2cc(=O)n(Cc3ccccc3)c(CCO)c2[C@H]1CCO,-6,0%,-1%,.,7%,-5%
CC(=O)N1CCCc2cc(S(=O)(=O)N(CCN(C)C)Cc3ccccc3)ccc21,.,.,.,.,2%,-16%
Cc1cc(OCC(=O)OCC(=O)N2CC(C)CC(C)C2)ccc1Cl (stereo not given),6,6%,2%,7%,-3%,3%
O=C(NNC(=S)NC(=O)c1cccs1)c1ccc(NC(=O)c2ccccc2)cc1,-5,-14%,-20%,-21%,26µM*,?
COc1cc(NC(=O)CSc2nnnn2C2CCCC2)cc(OC)c1,21,5%,-2%,-1%,-7%,1%
CC1=C(C(=O)N(C)C)CC(CC(=O)NC2CC2)C(=O)N1Cc1ccccc1 (stereo not given),-12,0%,2%,.,1%,-1%
O=C(Nc1ccc(C(F)(F)F)cc1)c1ccccc1-n1cnnn1,-17,-2%,-1%[9.24 µM],13%,-25%,8%
CCCn1c(=O)c2sccc2n2c(CCCC(=O)NCCc3ccc(Cl)cc3)nnc12,.,.,.,.,?,21µM*
C/C(=N/NC(=O)CNC(=O)c1cccnc1)c1cccc([N+](=O)[O-])c1,38,-13%,-7%,7%,2%,-9%
COc1ccc(CCNCc2cc(C)n(-c3ccc(OC)cc3)c2C)cc1,-29,-20%,-24%,-7%,16µM*,?
Cc1cccc(NC(=O)CN2C(=O)S/C(=C\c3cc(C)n(C)c3C)C2=O)c1,-2,-4%,-13%,-5%,-22%,18µM*
Cc1cc(C)c(NC(=O)CSc2nncn3c2cc2oc(C)cc23)c(C)c1,.,.,.,.,3%,-25%
Nc1nonc1-n1nnc(C(=O)N/N=C/c2ccc(O)cc2)c1COc1ccc(F)cc1,?,?,?,-15%,3%,-5%
COc1cccc(COC(=O)Cc2ccc(S(=O)(=O)N3CCOCC3)s2)c1OC,3,-1%,-3%,-3%,11%,5%
Cc1nn(Cc2cccc(F)c2)c(C)c1NC(=O)c1c(Cl)cnn1C,-7,-3%,-1%,4%,-28%,?
O=C(CCN1C(=O)/C(=C\c2ccccc2Cl)SC1=S)N1CCN(c2ccccc2)CC1,-107*,19%,2%,8%,16µM*,10µM*
